# Screens as filed in PubChem BioAssay.
# Beta cell apopt – blocks beta cell apoptosis; INS-1E cytokine-induced death, ATP luminescence, 48 h; percent of positive-control rescue, neutral wells zero; AID 435005; 300,000 compounds, 0.8% hits; protection from apoptosis, % (test concentration not listed);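 active means Every replicate reaches about 75%, or at least half do and their mean reaches it too, limit read from the data; inconclusive means At least half of replicates reach the limit but their mean does not; inactive means Under half of replicates reach the limit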;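 further: higher means more ATP so stronger rescue from cytokine killing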
# NR3A LBD binder – modulators (binders) of human NR3A ligand-binding domain; NR3A LBD differential scanning fluorimetry, Tm shift; 0% = protein alone, 100% = glycine-bound protein; Tm shift relative to glycine control, % at 25 µM; 340,000 compounds, 2.5% hits;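 active means melting temperature shift of at least 10% of the positive control shift, at one fixed dose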
# SKKanGAS inh – SKKanGAS growth inhibition. S. pyogenes SKKanGAS, kanamycin growth, BacTiter-Glo, 6 h. 300,000 compounds, 1.3% hits. inhibition, % at 7.5 µM;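 active means mean replicate score, as percent of positive control median, at least 50; inconclusive means mean below 50 but one replicate at or above 50; inactive means mean and every replicate below 50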;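 further: strain carries kanamycin resistance gene driven by streptokinase promoter and grows in 40 µg/ml kanamycin; loss of luminescence reflects streptokinase promoter inhibition or plain growth inhibition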
# MPTP inh – permeability transition pore inhibition; inhibition, % at 10 µM; 360,000 compounds, 1.4% hits; isolated mouse mitochondria, Ca2+ swelling absorbance, 30 min; AID 602449;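 active means inhibition of 50% or more, scaled per plate between neutral and stimulator controls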
# CSC inhib – cancer stem cell inhibition; cancer stem cell-like cells viability, luminescence; inhibition, % at 7.5 µM; 300,000 compounds, 1.1% hits; in the data active means inhibition above about 75%; inconclusive means no clear call, values can overlap the other calls; tested in HMLE shEcad cells
# Mdm2-MdmX inh – disrupts the human Mdm2-MdmX interaction. inhibition, % at 8 µM. AID 485346. SaOS-2 split-luciferase Mdm2/MdmX complementation, luminescence. O15151+Q00987. 330,000 compounds, 3% hits;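 active means inhibition of at least 50% at 8 µM in the primary screen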
# Mdm2 MdmX conf – human Mdm2/MdmX binding inhibition, confirmed; shares compounds with Mdm2-MdmX inh; luminescent assay; inhibition, % at 8 µM; 10,000 compounds, 55% hits; AID 489028; in the data active means inhibition above about 40%
# Full FLuc ctr – full-length luciferase inhibition in Mdm2/MdmX counter-screen; shares compounds with Mdm2-MdmX inh; SaOS-2 full-length luciferase counterscreen, luminescence; inhibition, % at 8 µM; 6,200 compounds, 77% hits; AID 504607;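 active means mean inhibition at 8 µM reaching about 37%, which flags the compound as non-specific, limit read from the data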;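 further: p53-null SaOS-2 cells with luciferase driven by a doxycycline-inducible promoter; compound on cells about two nights before reading with doxycycline added after day one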
# Hits are given with their value; – = inactive; ? = inconclusive; · = not tested or not shown; + = active, no number. The list is not random: actives were taken first. Their share in the collection is about 6.9%.
SMILES,Beta cell apopt,NR3A LBD binder,SKKanGAS inh,MPTP inh,CSC inhib,Mdm2-MdmX inh,Mdm2 MdmX conf,Full FLuc ctr
CCOC(=O)N1CCC(N(CCN(C)C)C(=S)Nc2cc(Cl)cc(Cl)c2)CC1,–,–,–,–,–,67,42,50
Cc1ccc(C)c(NC(=O)CN(C)C(=O)COc2ncnc3sccc23)c1,–,–,–,–,–,–,·,·
CC(=O)N(C)c1ccc(NC(=O)C(Sc2ccccc2)c2ccccc2)cc1 (stereo not given),·,–,–,–,–,–,·,·
O=[N+]([O-])c1ccc(Cl)cc1Sc1cccc2cccnc12,–,–,–,–,–,–,·,·
COc1ccccc1NC(=O)Nc1nc(CC(=O)N2CCN(c3ccc(F)cc3)CC2)cs1,·,–,–,–,–,70,40,83
Cc1cc(NC(=O)CCS(=O)(=O)c2nc(-c3ccccc3)cc(C(F)(F)F)n2)no1,–,–,·,–,–,88.2,77.5,43.5
O=C(O)CN1C(=O)COc2ccc(S(=O)(=O)N3CCCCCC3)cc21,–,–,–,–,–,–,·,·
C[C@@H]1CN([C@@H](C)CO)C(=O)c2cc(NC(=O)Nc3ccc(F)cc3)ccc2O[C@@H]1CN(C)Cc1ccc(Oc2ccccc2)cc1,–,12,·,–,137,94,–,·
COc1ccc(NC(=O)c2ccco2)cc1NC(=O)COc1ccccc1[N+](=O)[O-],–,–,–,–,–,78,–,·
O=C(CSc1nnc(C2CC2)n1-c1ccccc1)N1CCNC1=O,–,–,·,–,·,–,·,·
C/C(=N/NC(=O)CN(c1ccccc1)S(=O)(=O)c1ccccc1)c1ccccc1O,109,–,–,–,–,72,60,–
O=C(c1ccccc1)N1N=C(c2ccc(F)cc2)CC1c1ccc(F)cc1 (stereo not given),·,–,·,–,·,·,·,·
COc1ccc(C2=Nn3c(nnc3-c3ccccc3OC)SC2)cc1OC,–,–,–,–,–,·,·,·
N=C1C(c2nc3ccccc3s2)=C(O)CN1Cc1ccccc1,–,–,–,–,–,–,·,·
Cc1ccc(OC(C)C(=O)Nc2ccc3c(c2)n(C)c(=O)n3C)c(C)c1 (stereo not given),–,–,–,–,–,–,·,·
C=CC(=O)Nc1cccc(Oc2ncnc3[nH]cc(-c4cnc5ccccc5c4)c23)c1,–,–,·,–,·,92.7,78.8,58.7
Cc1cccc(NC(=O)CNC(=O)COc2cccnc2[N+](=O)[O-])c1C,–,–,·,–,–,–,·,·
COc1ccc(N2CC(C(=O)OCC(=O)Nc3cccc(C)c3)CC2=O)cc1 (stereo not given),–,–,–,–,–,–,·,·
Cc1nn(CC(C)C)c(Cl)c1C(=O)N(C)CC(=O)Nc1c(Cl)cccc1Cl,–,–,–,–,–,–,·,·
COc1ccccc1N=Cc1c(C)c(C#N)c2[nH]c3ccccc3n2c1=O,–,–,–,–,–,–,·,·
O=C1N/C(=N/O)S/C1=C/c1cccc([N+](=O)[O-])c1,–,–,–,–,·,–,·,·
CCS(=O)(=O)c1ncc(Cl)c(C(=O)Nc2ccc(C)cc2)n1,–,–,–,–,119,87,78,57
CN1CCN(c2ccc(NC(=O)c3ccc(C#N)cc3F)cc2Cl)CC1,–,–,–,–,?,–,·,·
COc1ccc2sc(-c3ccc(N(C)C)cc3)c(C#Cc3cncn3C)c2c1,–,–,·,–,104.1,74.1,–,·
COc1cc(-c2nc3ccccn3c2NCc2ccccc2)ccc1SC1CCCCC1,–,–,–,–,–,67.0,–,·
SMILES,Beta cell apopt,NR3A LBD binder,SKKanGAS inh,MPTP inh,CSC inhib,Mdm2-MdmX inh,Mdm2 MdmX conf,Full FLuc ctr
N#CC1=C2SCC(O)(c3ccccc3)N2C(=O)CC1c1ccccc1 (stereo not given),–,–,–,–,–,76.3,73.8,57.7
CNC(=O)CS(=O)(=O)CC(=O)Nc1cc(OCCOC)c(Cl)cc1Cl,–,–,–,–,–,–,·,·
CC1=CC(C)(C)Nc2ccc(OC(=O)CCN3C(=O)c4ccccc4C3=O)cc21,–,–,–,–,–,100.7,–,·
Cc1cc(C)cc(N(CC(=O)NCc2ccco2)C(=O)c2snc(C(N)=O)c2N)c1,–,–,–,–,–,–,·,·
Cc1ccc(NC(=O)c2cc3cc(OC(F)(F)F)ccc3[nH]2)cc1,–,–,–,·,–,–,·,·
CCn1c2ccccc2c2cnc(N=CN(C)C)c(C#N)c21,–,–,–,–,–,76,87,–
CCC1CCCCN1CCCNC(=O)CCC(=O)N1CCOc2ccccc21 (stereo not given),–,–,–,–,–,–,·,·
C=CCN1C(=O)[C@@H]2Cc3c([nH]c4ccccc34)C(c3cc(OC)c(OC)c(OC)c3)N2C1=S (stereo not given in full),–,–,–,–,–,51,–,·
O=C(NCc1ccc(F)cc1)C1CCN(c2cnccn2)CC1,–,–,–,–,·,–,·,·
CCOC(=O)c1noc(C)c1C(=O)Nc1nc(C)cc(C)n1,–,–,–,–,·,–,·,·
O=[N+]([O-])c1cccc(/C=N/Nc2cc(N3CCOCC3)ncn2)c1,–,–,–,–,–,59.5,–,·
CC(=O)Nc1ccc(C2=NN(c3ccccc3)C(c3ccccc3)C2)cc1 (stereo not given),–,–,–,–,–,–,·,·
CC(=O)OC[C@@H]1CN(Cc2ccccc2)C[C@H](n2cnc3c(NC4CCCC4)ncnc32)O1,·,·,·,–,·,·,·,·
COc1ccc(-n2nc(C(=O)NCC(=O)Nc3cc(OC)c(OC)c(OC)c3)c3ccccc3c2=O)cc1Cl,–,–,–,–,–,70,73,81
O=C(Cc1csc(Nc2nc(=S)[nH]c3ccccc23)n1)NCc1cccc(Cl)c1,–,–,·,–,–,85.3,–,·
O=C(CCCl)N1CCN(c2nc(-c3ccccc3)cs2)CC1,·,–,–,–,–,–,·,·
COc1cc(OC)cc(C(=O)OCC(=O)NCCCc2ccccc2)c1,–,–,–,–,–,–,·,·
CN1CCN(CCCNC(=O)c2ccc(/C=C3\Oc4ccccc4N(Cc4ccccc4F)C3=O)cc2)CC1,–,–,–,–,–,92,–,·
Cn1c(=O)c(C(=O)CCl)c(N)n(Cc2ccccc2)c1=O,–,–,–,–,–,58,46,86
